FBW7 activator = FBW7 E3 ligase activators, primary screen, biochemical, AlphaScreen, human; F-box/WD repeat-containing protein 7 (Homo sapiens), Q969H0; AlphaScreen FBW7–phospho-cyclin E peptide binding, activator screen; normalized activity (activation), % at 26.1 µM; actives 0.13% (n = 650,000); AID 1259310, 2017; in the data active = normalized activity above about 1.9%;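 note: purified mutant Fbw7 with reduced substrate affinity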
TEAD-YAP block = TEAD-YAP interaction inhibition, primary screen, TEAD-YAP interaction inhibitor project, luminescence, HEK-TIYL cells | TEAD-Gal4/YAP UAS-luciferase luminescence | inhibition, % at 9.12 µM | actives 1.4% (n = 640,000); in the data active = inhibition above about 32%
MITF inh = MITF inhibitors, primary screen, biochemical, AlphaScreen, human; actives 0.91% (n = 650,000); inhibition, % at 2.6 µM; Microphthalmia-associated transcription factor (Homo sapiens), O75030; AID 1259374, 2018; AlphaScreen MITF homodimerization, bead proximity signal; in the data active = inhibition above about 50%
GPR151 activ = activators of human GPR151, primary screen, cell-based, PathHunter beta-arrestin, luminescence; actives 1% (n = 650,000); activation, % at 11.2 µM; G-protein coupled receptor 151 (Homo sapiens), Q8TDV0; PathHunter beta-arrestin GPR151 cells; in the data active = activation above about 4.9%
Target sequence (Q8TDV0 whole entry, looked up): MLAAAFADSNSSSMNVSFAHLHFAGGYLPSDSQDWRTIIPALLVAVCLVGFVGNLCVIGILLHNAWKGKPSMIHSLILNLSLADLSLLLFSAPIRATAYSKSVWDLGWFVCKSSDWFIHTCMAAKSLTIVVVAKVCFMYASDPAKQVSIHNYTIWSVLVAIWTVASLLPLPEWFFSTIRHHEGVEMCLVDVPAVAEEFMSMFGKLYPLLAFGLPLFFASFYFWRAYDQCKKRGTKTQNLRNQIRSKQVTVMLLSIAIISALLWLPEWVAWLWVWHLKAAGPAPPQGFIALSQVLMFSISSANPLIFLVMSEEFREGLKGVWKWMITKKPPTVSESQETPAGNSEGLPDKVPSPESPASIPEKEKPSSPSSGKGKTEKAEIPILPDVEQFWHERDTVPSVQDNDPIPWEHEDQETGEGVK
MITF confirm = MITF inhibitors, retest of hits, confirmation, biochemical, AlphaScreen, triplicate; shares compounds with MITF inh; AlphaScreen MITF homodimerization, biotin/His-MITF beads; inhibition, % at 2.6 µM; actives 16% (n = 4,700); AID 1259372, 2018;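 active = inhibition above a cutoff derived from the DMSO control wells, cut at about 28% in these data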;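 note: inhibitors lower the bead chemiluminescence by keeping MITF from dimerizing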
AS interf DR = AlphaScreen optical interference compounds, dose response, counter-screen, biochemical, HTS; shares compounds with MITF inh; AlphaScreen optical interference counterscreen, cell-free; IC50, µM; actives 6% (n = 480); call rule not given here
AlphaScreen intf2 = AlphaScreen optical interference compounds, counter-screen for MITF inhibitor project, biochemical, triplicate | shares compounds with MITF inh | LysRS AlphaScreen counterscreen, signal interference | inhibition, % at 2.6 µM | actives 7.6% (n = 4,700) | AID 1259376, 2018;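 active = inhibition above a cutoff derived from the DMSO control wells, cut at about 30% in these data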
Each line names hits and unclear results; the compound was inactive in the other large screens (follow-up assays come after a bar, where shown). The list is not random: actives were taken first. Their share in the collection is about 3.5%.

O=C1NC(=O)C(=Cc2ccccc2I)C(=O)N1	MITF inh 55 | MITF confirm inactive | AlphaScreen intf2 inactive
CN1CCN(Cc2cn(-c3ccccc3)nc2-c2ccc3c(c2)OCCO3)CC1	MITF inh 77 | MITF confirm inactive | AlphaScreen intf2 inactive
CCc1sc(NC(=O)CN2CCCC2)nc1-c1ccccc1	none
O=C(O)c1cc(N2C(=O)c3ccccc3C2=O)ccc1NCc1cccnc1	none
CN1C(=O)/C(=C2\SC(=Nc3ccc(F)cc3)NC2=O)c2cc(Br)ccc21	MITF inh 51 | MITF confirm inactive | AlphaScreen intf2 inactive
CCCS(=O)(=O)N1CCN(Cc2nc3ccc(OC)cc3[nH]2)CC1	MITF inh 66.4 | MITF confirm inactive | AlphaScreen intf2 inactive
CCN1CCN(CCOc2ccc(C(C)=O)cc2)CC1	MITF inh 78 | MITF confirm inactive | AlphaScreen intf2 inactive
CC(C)c1ccc(C(C)C)c(SCCc2ccccn2)c1	MITF inh 53 | MITF confirm inactive | AlphaScreen intf2 inactive
O=C(C(c1ccccc1)c1ccccc1)N1CCN(Cc2ccncc2)CC1	MITF inh 62.4 | MITF confirm inactive | AlphaScreen intf2 inactive
N#Cc1cc2n[nH]nc2cc1C#N	none
O=C(CC1(O)C(=O)Nc2ccc([N+](=O)[O-])cc21)c1ccccc1 (stereo not given)	MITF inh 69 | MITF confirm inactive | AlphaScreen intf2 inactive
COc1cccc(CN2CCN(C3CCCCC3C)CC2)c1OC (stereo not given)	MITF inh 86 | MITF confirm inactive | AlphaScreen intf2 inactive
CCc1ccc(CN2CCN(C3CCN(Cc4ccccc4)CC3)CC2)cc1	MITF inh 55 | MITF confirm inactive | AlphaScreen intf2 inactive
c1ccc(Nc2cc(Nc3ccc(N4CCOCC4)cc3)ncn2)nc1	none
Cc1ccc(NC(=O)/C(C#N)=C\c2ccccc2O)cc1	none
Nc1nonc1C(=O)N/N=C\c1cc([N+](=O)[O-])c(Cl)cc1Cl	MITF inh 67 | MITF confirm inactive | AlphaScreen intf2 inactive
CC1CN(CCOc2cccc3ccccc23)CC(C)O1 (stereo not given)	MITF inh 57.5 | MITF confirm inactive | AlphaScreen intf2 inactive
Cc1ccc(-c2nc(-c3nonc3N)no2)cc1	none
Cc1nnc(C)n1/N=C\c1cccc2ccccc12	MITF inh 66.5 | MITF confirm inactive | AlphaScreen intf2 inactive
C/C(=N\NC(=O)CC1=NNC(=O)C1)c1ccco1	MITF inh 51.2 | MITF confirm 35.7 | AS interf DR inactive | AlphaScreen intf2 inactive
COc1cccc(CN2CCN(Cc3cccnc3)CC2)c1OC	MITF inh 76.4 | MITF confirm inactive | AlphaScreen intf2 inactive
COc1ccc(OCC(O)CNCCC(C)C)c(C(C)(C)C)c1 (stereo not given)	none
O=C(Cn1cc([N+](=O)[O-])cn1)Nc1ccccn1	none
CC1CCCC(NC(=O)CCNC(=O)c2ccc(C(C)(C)C)cc2)C1C (stereo not given)	none
O=C(Nc1nnc(-c2ccccc2)o1)c1ccc([N+](=O)[O-])s1	none
Cc1nc(C)c(C(=O)c2coc3ccc(O)cc23)o1	none
O=C(COC(=O)c1ccc2c(c1[N+](=O)[O-])C(=O)c1ccccc1C2=O)NC1CC1	none
Cc1ccc(NC(=O)c2cnc(SCc3ccccn3)n(C)c2=O)cc1	none
Cc1ccc(Cl)cc1NC(=O)CC(NCc1ccccn1)C(=O)O (stereo not given)	MITF inh 101 | MITF confirm 87 | AlphaScreen intf2 100
CCCCC(=O)Nc1ccc(C(=O)Nc2cccc(C)n2)cc1	none
FC(F)(F)c1ccc(Cn2cnc3c(NCc4nc5ccccc5[nH]4)nc(Nc4ccc5ncccc5c4)nc32)cc1	none
COc1ccccc1-c1c(C)nn2c(NCc3cccs3)cc(C)nc12	MITF inh 54 | MITF confirm inactive | AlphaScreen intf2 inactive
COc1cccc(CN2CCN(Cc3ccccn3)CC2)c1OC	MITF inh 64 | MITF confirm inactive | AlphaScreen intf2 inactive
Cc1cc(Cl)c(OCCCN2CCN(C)CC2)c(Br)c1	MITF inh 65.1 | MITF confirm inactive | AlphaScreen intf2 inactive
Cc1cnc(CNc2cc(-c3ccccn3)nc(-c3ccccn3)n2)nc1	MITF inh 110 | MITF confirm 115 | AlphaScreen intf2 100
O=C(O)c1ccc(CNC(=O)c2cocc2C(=O)O)o1	MITF inh 55 | MITF confirm 38 | AS interf DR inactive | AlphaScreen intf2 inactive
CN(C)c1cccc(C(=O)N2N=C(C(F)F)CC2(O)C(F)F)c1 (stereo not given)	MITF inh 75 | MITF confirm inactive | AlphaScreen intf2 inactive
COc1ccc(C(=O)Nc2ccc3c4c(cccc24)CC3)cc1	none
COc1cccc(OC)c1C(=O)Oc1ccc2ccc(=O)oc2c1	none
O=C(c1cccs1)N1CCN(c2ccc([N+](=O)[O-])cc2F)CC1	MITF inh 62 | MITF confirm inactive | AlphaScreen intf2 inactive
CCSc1nc2sccn2c(=O)c1C(=O)Nc1cc(OC)c(OC)c(OC)c1	none
O=c1c(-c2ccccc2)c(N2CCN(c3ccccc3F)CC2)c1=O	none
CCCN1C(=O)C(O)(CC(=O)c2ccccc2OC)c2cc(Br)ccc21 (stereo not given)	none
c1ccc(Nc2cc(Nc3nccc4ccccc34)ncn2)cc1	none
CC(=O)c1ccc(NC(=O)CSc2nn3c(=O)c(C)nnc3s2)cc1	none
COc1ccc(C(CNC(=O)c2ccc(Br)cc2)N(C)C)cc1 (stereo not given)	none
c1ccc2c(OCCOCCNCCN3CCOCC3)cccc2c1	MITF inh 52 | MITF confirm inactive | AlphaScreen intf2 inactive
O=C(NCCN1CCCC1)C1(S(=O)(=O)c2ccc(Cl)cc2)CC1	none
Cc1cc(Nc2ccc(F)cc2F)n2nc(C)nc2n1	none
O=C(NC1CCC(Nc2ccc3[nH]ncc3c2)CC1)C(O)c1ccc(F)cc1F (stereo not given)	none
O=C1c2ccc(-c3nc4ccccc4c(=O)o3)cc2C(=O)N1c1ccccc1I	none
COc1cccc(CN2CCN(C3CC4CCC3C4)CC2)c1OC (stereo not given)	MITF inh 71 | MITF confirm inactive | AlphaScreen intf2 inactive
COc1ccccc1CN1CCC(N2CCCCC2)CC1	MITF inh 70 | MITF confirm inactive | AlphaScreen intf2 inactive
